Experimental data as given in the supplement of paper PMC11732987, “Enantioselective OTUD7B fragment discovery through chemoproteomics screening and high-throughput optimisation” (Communications Chemistry, 2025).
Values without a mark were called inactive.

Key:
Experiment in all cases: log2 ratio of Biotin-Ahx-Ub-VS probe labelling (fragment/DMSO); higher = less target engagement (more negative = stronger competition), active = hit call of the paper (q ≤ 0.05, log2 ratio ≤ -1)
Conditions in all cases: compound concentration: 200 uM; treatment time: 3 h
[1] = molecular target: T1, USP19 (UniProt O94966)
T1 sequence (whole entry): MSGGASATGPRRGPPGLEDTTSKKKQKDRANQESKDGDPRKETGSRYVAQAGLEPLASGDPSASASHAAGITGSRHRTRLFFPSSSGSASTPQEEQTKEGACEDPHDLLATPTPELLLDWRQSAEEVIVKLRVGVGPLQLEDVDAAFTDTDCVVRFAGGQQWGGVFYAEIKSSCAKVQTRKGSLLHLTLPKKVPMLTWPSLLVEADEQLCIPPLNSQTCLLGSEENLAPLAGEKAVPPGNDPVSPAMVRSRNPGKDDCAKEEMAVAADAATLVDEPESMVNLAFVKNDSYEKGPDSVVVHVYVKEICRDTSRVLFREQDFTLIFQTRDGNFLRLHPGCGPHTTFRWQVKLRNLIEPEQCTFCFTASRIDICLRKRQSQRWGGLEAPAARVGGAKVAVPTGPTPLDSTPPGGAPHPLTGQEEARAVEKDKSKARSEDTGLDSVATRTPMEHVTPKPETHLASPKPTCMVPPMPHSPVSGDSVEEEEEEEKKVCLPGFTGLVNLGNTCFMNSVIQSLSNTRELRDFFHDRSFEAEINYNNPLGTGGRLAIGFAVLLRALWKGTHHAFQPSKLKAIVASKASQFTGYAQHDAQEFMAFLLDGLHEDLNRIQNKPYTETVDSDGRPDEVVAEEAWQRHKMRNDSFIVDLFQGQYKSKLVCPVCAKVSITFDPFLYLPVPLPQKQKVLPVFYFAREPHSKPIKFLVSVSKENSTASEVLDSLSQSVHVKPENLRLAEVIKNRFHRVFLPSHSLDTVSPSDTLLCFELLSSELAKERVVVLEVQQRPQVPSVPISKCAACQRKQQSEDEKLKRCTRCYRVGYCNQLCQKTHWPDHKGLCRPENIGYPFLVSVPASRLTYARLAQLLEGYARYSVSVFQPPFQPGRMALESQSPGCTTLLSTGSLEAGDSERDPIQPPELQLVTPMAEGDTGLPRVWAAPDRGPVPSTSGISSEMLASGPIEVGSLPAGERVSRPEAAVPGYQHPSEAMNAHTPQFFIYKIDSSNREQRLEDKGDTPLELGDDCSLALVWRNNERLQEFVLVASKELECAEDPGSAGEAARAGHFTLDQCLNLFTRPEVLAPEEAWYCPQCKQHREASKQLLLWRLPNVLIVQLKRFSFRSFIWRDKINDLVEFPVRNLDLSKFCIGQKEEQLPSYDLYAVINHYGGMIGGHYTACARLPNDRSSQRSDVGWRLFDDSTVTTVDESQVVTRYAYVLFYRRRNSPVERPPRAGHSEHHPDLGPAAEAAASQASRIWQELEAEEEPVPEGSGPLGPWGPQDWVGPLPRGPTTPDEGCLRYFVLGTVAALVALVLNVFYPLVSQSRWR
How it was run: (§1)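 HEK293T lysate in Tris/CHAPS/IGEPAL buffer with protease inhibitors (495 µg per sample) was given fragment at 200 µM or vehicle for 3 h, in triplicate. It then received Biotin-Ahx-Ub-VS at 0.5 µM final for 1 h. Labelled DUBs were NeutrAvidin-enriched, digested with LysC and trypsin, and run by diaPASEF LC-MS/MS. Values are average log2 fragment/vehicle ratios by unpaired t-test on global-median-normalised Spectronaut quantities of proteins with ≥2 unique peptides.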

[2] = molecular target: T2, USP22 (UniProt Q9UPT9)
T2 sequence (whole entry): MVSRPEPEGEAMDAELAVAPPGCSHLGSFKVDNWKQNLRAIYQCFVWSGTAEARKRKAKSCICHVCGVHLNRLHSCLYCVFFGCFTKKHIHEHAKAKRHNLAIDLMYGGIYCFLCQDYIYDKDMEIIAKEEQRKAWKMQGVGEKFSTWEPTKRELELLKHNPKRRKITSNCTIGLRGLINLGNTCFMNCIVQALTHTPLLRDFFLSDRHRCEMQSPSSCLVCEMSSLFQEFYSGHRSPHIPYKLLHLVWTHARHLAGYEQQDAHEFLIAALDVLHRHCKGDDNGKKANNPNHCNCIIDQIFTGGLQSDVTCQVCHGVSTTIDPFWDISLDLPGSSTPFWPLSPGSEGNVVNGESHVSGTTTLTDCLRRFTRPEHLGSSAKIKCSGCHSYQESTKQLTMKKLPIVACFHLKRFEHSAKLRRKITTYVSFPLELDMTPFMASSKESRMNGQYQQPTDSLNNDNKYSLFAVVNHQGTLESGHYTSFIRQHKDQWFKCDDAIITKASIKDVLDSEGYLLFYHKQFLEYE
How it was run: as §1

[3] = molecular target: USP24 (UniProt Q9UPU5)
How it was run: as §1

[4] = molecular target: T3, USP25 (UniProt Q9UHP3)
T3 sequence (whole entry): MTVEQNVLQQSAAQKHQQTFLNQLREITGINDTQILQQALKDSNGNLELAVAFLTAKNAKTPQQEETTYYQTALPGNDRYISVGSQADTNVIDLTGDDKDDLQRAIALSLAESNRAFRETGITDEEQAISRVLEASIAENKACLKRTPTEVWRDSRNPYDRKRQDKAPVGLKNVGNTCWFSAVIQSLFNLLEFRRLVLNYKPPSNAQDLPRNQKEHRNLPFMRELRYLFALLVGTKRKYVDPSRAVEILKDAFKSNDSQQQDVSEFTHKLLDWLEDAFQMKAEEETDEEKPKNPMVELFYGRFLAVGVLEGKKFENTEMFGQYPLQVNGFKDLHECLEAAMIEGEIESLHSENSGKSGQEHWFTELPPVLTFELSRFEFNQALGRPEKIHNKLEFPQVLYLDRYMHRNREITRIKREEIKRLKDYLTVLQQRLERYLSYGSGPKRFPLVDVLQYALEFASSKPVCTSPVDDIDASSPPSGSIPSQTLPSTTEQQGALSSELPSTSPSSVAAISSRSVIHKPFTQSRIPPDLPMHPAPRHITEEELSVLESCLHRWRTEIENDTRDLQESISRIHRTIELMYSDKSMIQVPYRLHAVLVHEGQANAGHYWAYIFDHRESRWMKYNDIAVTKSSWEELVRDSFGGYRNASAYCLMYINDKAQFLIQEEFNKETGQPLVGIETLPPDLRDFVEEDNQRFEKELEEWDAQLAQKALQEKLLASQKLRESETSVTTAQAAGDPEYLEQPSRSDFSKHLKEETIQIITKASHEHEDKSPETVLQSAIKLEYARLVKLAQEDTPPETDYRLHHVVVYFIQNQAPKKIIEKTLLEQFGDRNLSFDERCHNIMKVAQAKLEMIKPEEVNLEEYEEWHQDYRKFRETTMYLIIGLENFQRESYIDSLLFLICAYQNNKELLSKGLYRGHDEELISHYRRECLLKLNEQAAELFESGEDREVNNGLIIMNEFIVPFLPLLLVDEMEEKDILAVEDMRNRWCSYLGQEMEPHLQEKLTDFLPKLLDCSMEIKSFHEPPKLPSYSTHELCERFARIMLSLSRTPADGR
How it was run: as §1

[5] = molecular target: T4, USP28 (UniProt Q96RU2)
T4 sequence (whole entry): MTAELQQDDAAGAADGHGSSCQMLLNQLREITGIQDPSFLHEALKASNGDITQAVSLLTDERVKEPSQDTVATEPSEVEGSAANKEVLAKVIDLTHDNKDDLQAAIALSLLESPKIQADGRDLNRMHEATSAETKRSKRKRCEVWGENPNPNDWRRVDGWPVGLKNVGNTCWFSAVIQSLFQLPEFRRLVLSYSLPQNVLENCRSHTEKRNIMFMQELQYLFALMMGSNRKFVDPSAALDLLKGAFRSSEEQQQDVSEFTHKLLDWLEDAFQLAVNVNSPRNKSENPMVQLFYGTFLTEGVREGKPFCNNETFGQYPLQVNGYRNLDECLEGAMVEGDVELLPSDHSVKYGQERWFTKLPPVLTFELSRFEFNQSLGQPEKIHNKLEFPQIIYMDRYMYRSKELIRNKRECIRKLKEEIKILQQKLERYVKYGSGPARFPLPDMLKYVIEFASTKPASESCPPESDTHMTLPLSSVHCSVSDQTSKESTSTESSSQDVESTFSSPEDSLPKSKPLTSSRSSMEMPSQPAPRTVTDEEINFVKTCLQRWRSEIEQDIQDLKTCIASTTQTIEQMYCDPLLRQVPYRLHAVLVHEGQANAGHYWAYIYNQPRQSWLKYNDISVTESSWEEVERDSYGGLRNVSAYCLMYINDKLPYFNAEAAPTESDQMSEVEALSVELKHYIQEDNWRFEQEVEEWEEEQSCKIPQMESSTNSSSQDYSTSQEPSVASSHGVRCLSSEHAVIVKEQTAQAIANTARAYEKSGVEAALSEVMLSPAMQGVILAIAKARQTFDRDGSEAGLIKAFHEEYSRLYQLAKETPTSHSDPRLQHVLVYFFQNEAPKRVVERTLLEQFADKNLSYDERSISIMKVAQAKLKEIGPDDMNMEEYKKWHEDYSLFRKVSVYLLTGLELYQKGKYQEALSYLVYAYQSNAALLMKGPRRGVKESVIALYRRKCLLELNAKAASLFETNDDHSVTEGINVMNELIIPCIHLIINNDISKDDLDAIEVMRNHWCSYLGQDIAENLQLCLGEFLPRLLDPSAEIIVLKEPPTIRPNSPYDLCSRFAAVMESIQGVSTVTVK
How it was run: as §1

USP24, sequence (Q9UPU5 whole entry): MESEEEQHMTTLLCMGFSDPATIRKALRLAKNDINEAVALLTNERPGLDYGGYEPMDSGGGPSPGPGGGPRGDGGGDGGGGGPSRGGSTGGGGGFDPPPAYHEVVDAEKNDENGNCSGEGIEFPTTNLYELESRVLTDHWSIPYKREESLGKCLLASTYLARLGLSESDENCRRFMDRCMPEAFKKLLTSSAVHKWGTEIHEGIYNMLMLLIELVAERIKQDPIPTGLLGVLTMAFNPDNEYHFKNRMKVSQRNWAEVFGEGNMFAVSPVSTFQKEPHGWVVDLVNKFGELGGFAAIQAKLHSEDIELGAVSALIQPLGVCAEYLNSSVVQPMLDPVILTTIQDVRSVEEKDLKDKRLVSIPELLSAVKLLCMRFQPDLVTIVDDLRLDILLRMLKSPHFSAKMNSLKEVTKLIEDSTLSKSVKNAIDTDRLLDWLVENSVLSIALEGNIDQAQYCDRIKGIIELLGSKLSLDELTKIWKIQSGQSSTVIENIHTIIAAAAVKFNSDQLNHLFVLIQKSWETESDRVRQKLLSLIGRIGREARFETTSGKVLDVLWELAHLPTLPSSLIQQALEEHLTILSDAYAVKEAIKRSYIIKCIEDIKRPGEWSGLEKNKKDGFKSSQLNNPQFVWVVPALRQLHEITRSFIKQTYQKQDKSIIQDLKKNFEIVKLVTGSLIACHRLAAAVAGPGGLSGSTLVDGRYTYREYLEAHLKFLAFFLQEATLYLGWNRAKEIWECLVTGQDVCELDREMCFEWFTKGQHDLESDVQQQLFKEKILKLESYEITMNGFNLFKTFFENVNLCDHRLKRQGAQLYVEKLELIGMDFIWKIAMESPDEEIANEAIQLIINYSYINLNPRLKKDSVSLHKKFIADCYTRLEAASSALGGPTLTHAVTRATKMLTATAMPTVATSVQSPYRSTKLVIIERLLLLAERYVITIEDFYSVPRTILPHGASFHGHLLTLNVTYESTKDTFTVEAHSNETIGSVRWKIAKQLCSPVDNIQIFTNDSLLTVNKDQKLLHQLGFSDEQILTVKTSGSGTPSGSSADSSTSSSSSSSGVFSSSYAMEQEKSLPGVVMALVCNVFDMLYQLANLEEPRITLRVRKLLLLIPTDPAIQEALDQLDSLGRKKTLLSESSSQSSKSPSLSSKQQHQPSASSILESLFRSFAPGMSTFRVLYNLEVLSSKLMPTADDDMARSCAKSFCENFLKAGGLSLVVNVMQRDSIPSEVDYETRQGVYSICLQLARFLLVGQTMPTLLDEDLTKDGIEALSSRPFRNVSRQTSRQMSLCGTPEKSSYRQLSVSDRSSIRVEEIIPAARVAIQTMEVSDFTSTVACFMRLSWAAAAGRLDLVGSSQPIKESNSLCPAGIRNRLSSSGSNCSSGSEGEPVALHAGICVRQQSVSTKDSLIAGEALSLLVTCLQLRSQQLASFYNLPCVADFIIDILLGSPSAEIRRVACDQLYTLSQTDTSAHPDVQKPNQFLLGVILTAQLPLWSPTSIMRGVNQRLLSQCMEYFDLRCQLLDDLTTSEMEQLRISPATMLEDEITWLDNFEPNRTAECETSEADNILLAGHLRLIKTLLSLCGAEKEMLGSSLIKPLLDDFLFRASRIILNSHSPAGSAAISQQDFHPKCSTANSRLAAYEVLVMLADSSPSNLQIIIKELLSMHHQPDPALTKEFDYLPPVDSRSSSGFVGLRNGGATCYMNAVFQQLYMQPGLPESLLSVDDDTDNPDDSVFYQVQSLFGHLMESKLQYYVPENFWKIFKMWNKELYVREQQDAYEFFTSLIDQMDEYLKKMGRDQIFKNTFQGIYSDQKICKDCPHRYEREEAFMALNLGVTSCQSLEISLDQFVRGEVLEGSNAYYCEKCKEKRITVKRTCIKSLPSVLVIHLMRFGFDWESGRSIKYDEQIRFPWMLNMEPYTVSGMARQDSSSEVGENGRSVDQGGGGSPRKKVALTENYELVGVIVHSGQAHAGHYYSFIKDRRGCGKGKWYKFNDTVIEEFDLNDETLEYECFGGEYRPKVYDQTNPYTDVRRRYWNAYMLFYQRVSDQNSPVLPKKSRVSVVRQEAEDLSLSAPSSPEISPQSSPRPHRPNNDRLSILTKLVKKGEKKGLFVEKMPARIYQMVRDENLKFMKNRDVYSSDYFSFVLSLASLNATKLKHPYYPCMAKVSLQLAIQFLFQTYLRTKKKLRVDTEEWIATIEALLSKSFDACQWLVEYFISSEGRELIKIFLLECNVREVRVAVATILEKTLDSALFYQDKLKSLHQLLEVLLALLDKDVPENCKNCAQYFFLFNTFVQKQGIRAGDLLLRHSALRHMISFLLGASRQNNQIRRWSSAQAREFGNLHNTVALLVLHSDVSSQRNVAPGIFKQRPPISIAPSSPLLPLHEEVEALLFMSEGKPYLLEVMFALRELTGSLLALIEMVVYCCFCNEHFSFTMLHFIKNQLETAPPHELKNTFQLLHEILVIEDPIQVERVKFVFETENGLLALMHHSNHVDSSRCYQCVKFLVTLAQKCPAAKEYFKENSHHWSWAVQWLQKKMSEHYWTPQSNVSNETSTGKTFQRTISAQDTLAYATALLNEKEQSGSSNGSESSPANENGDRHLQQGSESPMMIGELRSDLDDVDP

## O=C(CCl)N1CCN(c2nc3ccccc3o2)CC1
[1]
  log2 ratio of Biotin-Ahx-Ub-VS probe labelling: -0.702
[2]
  log2 ratio of Biotin-Ahx-Ub-VS probe labelling: 0.146
[3]
  log2 ratio of Biotin-Ahx-Ub-VS probe labelling: -1.3 (active)
[4]
  log2 ratio of Biotin-Ahx-Ub-VS probe labelling: -0.53
[5]
  log2 ratio of Biotin-Ahx-Ub-VS probe labelling: -0.6
